# According to PubChem BioAssay AID2590 (National Center for Advancing Translational Sciences (NCATS), 2010):
# Several values for one entry are separate records, joined by “and”; a condition that tells them apart may be missing. Equal entries are not always repeated. Inconclusive results are not listed. A number with no mark means an inactive call. Activity calls are given as the source filed them. The call rests on the fitted dose curve; in most records, active means well fitted curve in the direction sought with a large enough effect; inconclusive means small, poorly fitted or top-dose-only effect, or another doubt; inactive means no such curve, though single readings can be large or run the other way.
# Target: Lysosomal acid glucosylceramidase (Homo sapiens) (UniProt P04062)
# Sequence (P04062 whole entry N409S): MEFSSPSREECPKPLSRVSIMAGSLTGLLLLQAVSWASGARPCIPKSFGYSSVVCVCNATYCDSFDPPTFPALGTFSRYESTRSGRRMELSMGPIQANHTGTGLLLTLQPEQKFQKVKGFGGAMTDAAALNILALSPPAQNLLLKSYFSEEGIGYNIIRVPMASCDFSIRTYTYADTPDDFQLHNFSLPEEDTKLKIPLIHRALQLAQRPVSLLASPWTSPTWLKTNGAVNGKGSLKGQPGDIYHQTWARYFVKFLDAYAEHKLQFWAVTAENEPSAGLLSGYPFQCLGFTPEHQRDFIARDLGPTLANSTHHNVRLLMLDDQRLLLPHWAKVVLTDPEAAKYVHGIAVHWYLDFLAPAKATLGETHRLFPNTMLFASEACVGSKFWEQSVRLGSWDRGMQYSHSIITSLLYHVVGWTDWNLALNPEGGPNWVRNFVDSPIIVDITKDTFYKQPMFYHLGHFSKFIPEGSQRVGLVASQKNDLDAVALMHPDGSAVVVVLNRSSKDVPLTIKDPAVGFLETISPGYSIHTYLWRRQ
# Experiment: qHTS Assay for Inhibitors and Activators of N370S glucocerebrosidase as a Potential Chaperone Treatment of Gaucher Disease: Primary Screen Confirmation;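 on activity change, negative = inhibition: 0% = enzyme with DMSO and -100% = no enzyme basal signal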
# Settings: N370S glucocerebrosidase enzyme activity, fluorogenic substrate; series mostly up to 54 µM; activity change, negative = inhibition: at the top concentration
# Text: NIH Chemical Genomics Center [NCGC]
# NIH Molecular Libraries Probe Production Centers Network [MLPCN]
# Assay Submitter (PI): Wei Zheng
# Glucocerebrosidase (GC) catalyzes the hydrolysis of beta-glucocerebroside to glucose and ceramide in lysosomes. Mutations in the glucocerebrosidase gene result in Gaucher disease, an autosomal recessive lysosomal storage disorder. Many of the mutations encountered in patients with Gaucher disease are missense alterations that may cause misfolding, decreased stability and/or mistrafficking of this lysosomal protein. […] These inhibitors include iminosugar analogs and three non-iminosugar inhibitors identified from a previous HTS of 62,000 compounds with the wild type recombinant enzyme. However, the enhancement of enzyme activity by the chaperone action of an enzyme inhibitor must be balanced against the direct inhibition of the enzyme. An enzyme activator could also function as a chaperone by binding to the enzyme and helping to correct its misfolding and mistrafficking. While activators for GC have not yet been identified, they may have better therapeutic potential than inhibitors. Therefore the discovery and development of chemical activators may provide a new strategy for the chaperone therapy.
# We have optimized a new assay using N370S mutant GC derived from the spleen of a Gaucher patient. […] In addition, the MLPCN compound library has expanded, which increases the chance of finding new and better probes.
# NCGC Assay Protocol Summary:
# This is a fluorogenic enzyme assay with 4-methylumbelliferyl-beta-D-glucopyranoside as the substrate and N370S glucocerebrosidase from human spleen homogenate as the enzyme preparation. Upon the hydrolysis of this fluorogenic substrate, the resulting product, […] which can be detected by a standard fluorescence plate reader. Data were normalized to the controls for basal activity (without enzyme) and 100% activity (with enzyme). The AC50 values were determined from concentration-response data modeled with the standard Hill equation.
# Assay buffer: 50 mM citric acid (titrated with potassium phosphate to pH 5.0), 100 mM potassium chloride, 10 mM sodium chloride, 1 mM magnesium chloride, 0.01% Tween-20.
# 1536-well assay protocol:
# (1) Add 2 ul/well of spleen homogenate (27 ug final)
# (2) Add 23 nL compounds in DMSO solution. The final titration was 0.5 nM to 58 uM.
# (3) Add 2 ul of substrate (1 mM final)
# (4) Incubate at 37C for 40 min.
# (5) Add 2 ul stop solution (1M NaOH and 1M Glycine mixture, pH 10)
# (6) Detect the assay plate in a ViewLux plate reader (PerkinElmer) with Ex=365 nm and Em=440nm.
# Keywords: Glucocerebrosidase, beta-glucosidase, Gaucher Disease, pharmacological chaperone, chaperone therapy, high throughput screening, glucocerebrosidase inhibitor, MLSMR, MLSCN, NIH Roadmap, qHTS and NCGC
# Potency means the concentration at half of the fitted maximal effect.
Structure (SMILES),Potency,"activity change, negative = inhibition [%]"
CC(Nc1nc(-c2ccccc2F)nc2ccccc12)c1ccccc1 (stereo not given),3.66 µM (active),–
CCOc1ccc(N(CC(=O)Nc2ccc(C)cc2)S(=O)(=O)c2c(C)[nH]c(=O)[nH]c2=O)cc1,11.2 µM (active),–
Cc1ccccc1S(=O)(=O)N1CCN(c2nc(-c3cccs3)nc3ccccc23)CC1,2.53 µM (active),–
S=C(NCCCc1cnc[nH]1)NCCCN(Cc1ccc(Cl)c(Cl)c1)c1ccc(Br)cn1,650 nM (active) and 579 nM (active),–
O=S(=O)(c1cccc(C(F)(F)F)c1)N1CCN(c2nc(-c3cccs3)nc3cc(Cl)ccc23)CC1,–,0.777
COC(=O)c1nc(N2CCN(S(=O)(=O)c3ccc(C)cc3)CC2)c2ccccc2n1,16.3 µM (active),–
O=[N+]([O-])c1ccccc1S(=O)(=O)N1CCN(c2nc(-c3ccccc3)nc3ccccc23)CC1,5.69 µM (active),–
O=S(=O)(c1cccc(Cl)c1)N1CCN(c2nc(-c3cccs3)nc3ccccc23)CC1,1.6 µM (active) and 1.79 µM (active),–
COc1ccccc1S(=O)(=O)N1CCN(c2nc(-c3cccs3)nc3ccccc23)CC1,0.73 µM (active),–
Cc1ccc(S(=O)(=O)N2CCN(c3ccnc(-c4cccs4)n3)CC2)cc1,9.19 µM (active),–
N=c1c2c(-c3ccccc3)c(-c3ccccc3)n(Cc3ccco3)c2ncn1CCCn1ccnc1,12.6 µM (active),–
COc1ccc(S(=O)(=O)N2CCN(c3nc(-c4cccs4)nc4ccccc34)CC2)cc1,0.819 µM (active),–
Cc1ccc(S(=O)(=O)N2CCN(c3nc(-c4ccc(F)cc4)nc4cc(Cl)ccc34)CC2)cc1,–,2.08
CN(CCCN(Cc1ccc(Cl)cc1)c1ccc(Br)cn1)C(=S)NCCCc1cnc[nH]1,2.53 µM (active),–
O=S(=O)(c1cccs1)N1CCN(c2nc(-c3cccs3)nc3ccccc23)CC1,0.819 µM (active),–
Cc1ccc(S(=O)(=O)N2CCC(c3nc(-c4cccs4)nc4ccccc34)CC2)cc1,–,-20.3
O=C(NCCN1CCOCC1)c1ccc(/C=C2\Sc3ccccc3N(Cc3ccccc3F)C2=O)cc1,7.3 µM (active),–
O=S(=O)(c1cccnc1)N1CCN(c2nc(-c3cccs3)nc3ccccc23)CC1,3.18 µM (active),–
O=S(=O)(c1ccccc1)N1CCN(c2nccc(-c3cccs3)n2)CC1,–,-3.77
CCN1CCN(c2nc3c(C)cccn3c(=O)c2/C=C(\C#N)C(=O)NCCOC)CC1,–,25.1

Structure (SMILES),Potency,"activity change, negative = inhibition [%]"
S=C(NCCCc1cnc[nH]1)NCCCN(Cc1ccc(Cl)cc1)c1ccc(Br)cc1,1.13 µM (active),–
CCN(CC)c1ccc(Br)cn1,9.18 µM (active),–
S=C(NCCCc1cnc[nH]1)NCCN(Cc1ccc(Cl)c(Cl)c1)c1ccc(Br)cn1,2.06 µM (active),–
CC(=O)N1CCN(C(=O)c2cc(-c3ccc(Cl)s3)nc3ccccc23)CC1,–,-3.72
Cc1cc(NC(=O)CCS(=O)(=O)c2ccc3c(c2)NC(=O)C(C)S3)ccc1Br (stereo not given),6.51 µM (active),–
CN1CCOc2cc(S(=O)(=O)N3CCN(c4nc(-c5cccs5)nc5ccccc45)CC3)ccc21,0.58 µM (active),–
Clc1ccccc1-c1nccc(NCc2ccccc2)n1,8.91 µM (active),–
CC(=O)c1ccc(S(=O)(=O)N2CCN(c3nc(-c4cccs4)nc4ccccc34)CC2)cc1,1.79 µM (active),–
COc1ccc(-c2cc3ccc(OCC(C)=O)cc3oc2=O)cc1,–,28.4
Cc1ccc(S(=O)(=O)N(C)CCN(C)c2nc(-c3cccs3)nc3ccccc23)cc1,2.25 µM (active),–
Cc1ccc(S(=O)(=O)N2CCN(c3nc(-c4ccc(CN5CCOCC5)s4)nc4ccccc34)CC2)cc1,11.3 µM (active),–
Cc1ccccc1-c1nccc(NCc2cccs2)n1,15.8 µM (active),–
O=S(=O)(c1ccc(Cl)cc1)N1CCN(c2nc(-c3ccc(F)cc3)nc3cc(Cl)ccc23)CC1,–,1.27
Cc1cc(C)nc(NC(=O)Cc2ccc(Cl)cc2)c1,–,-22.5
CCOC(=O)c1ccc(S(=O)(=O)N2CCN(c3nc(-c4cccs4)nc4ccccc34)CC2)cc1,0.819 µM (active),–
Cc1ccc(S(=O)(=O)N2CCN(c3nc(-c4cccs4)nc4c3ncn4COC(=O)C(C)(C)C)CC2)cc1,–,-14.4
NC(=NCCCCCCN=C(N)/N=C(\N)Nc1ccc(Cl)cc1)/N=C(\N)Nc1ccc(Cl)cc1,11.6 µM (active) and 18.3 µM (active) and 16.3 µM (active),–
Cc1cccc(NC(=S)Nc2cccc(C)n2)n1,–,11.5
S=C(NCCCc1cnc[nH]1)NCCCN(CCc1ccc(Cl)cc1)c1ccc(Br)cn1,1.79 µM (active),–
COc1ccccc1NC(=O)COc1ccccc1C(=O)Nc1ccccc1,–,10.7
